Experimental data published in ChEMBL document CHEMBL2218924, “A broad activity screen in support of a chemogenomic map for kinase signalling research and drug discovery” (Biochem J, 2013).

Experiments:
[1] = target: T1, Serine/threonine-protein kinase TBK1 (Homo sapiens) (UniProt Q9UHD2); details: at 10 µM
T1 sequence (whole entry): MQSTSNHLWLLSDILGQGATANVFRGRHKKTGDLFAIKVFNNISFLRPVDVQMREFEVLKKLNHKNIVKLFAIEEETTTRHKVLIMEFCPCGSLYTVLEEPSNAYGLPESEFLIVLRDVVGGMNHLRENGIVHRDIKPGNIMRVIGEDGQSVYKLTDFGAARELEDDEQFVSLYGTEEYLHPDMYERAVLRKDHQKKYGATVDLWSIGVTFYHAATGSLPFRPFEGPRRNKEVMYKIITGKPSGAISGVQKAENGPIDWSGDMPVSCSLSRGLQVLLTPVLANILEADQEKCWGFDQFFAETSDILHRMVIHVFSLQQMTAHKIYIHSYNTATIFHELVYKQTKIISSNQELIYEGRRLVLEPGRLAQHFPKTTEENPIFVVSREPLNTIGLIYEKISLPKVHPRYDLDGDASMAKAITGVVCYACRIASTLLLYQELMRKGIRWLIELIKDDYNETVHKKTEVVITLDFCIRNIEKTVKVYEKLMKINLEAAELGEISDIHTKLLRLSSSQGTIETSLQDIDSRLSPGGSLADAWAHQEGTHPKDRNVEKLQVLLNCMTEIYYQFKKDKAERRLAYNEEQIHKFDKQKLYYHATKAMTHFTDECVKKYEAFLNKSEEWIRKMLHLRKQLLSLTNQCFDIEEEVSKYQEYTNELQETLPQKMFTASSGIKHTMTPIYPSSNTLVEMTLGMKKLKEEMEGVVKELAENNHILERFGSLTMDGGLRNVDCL

[2] = target: T2, TGF-beta receptor type-1 (Homo sapiens) (UniProt P36897); details: at 1 µM
T2 sequence (whole entry): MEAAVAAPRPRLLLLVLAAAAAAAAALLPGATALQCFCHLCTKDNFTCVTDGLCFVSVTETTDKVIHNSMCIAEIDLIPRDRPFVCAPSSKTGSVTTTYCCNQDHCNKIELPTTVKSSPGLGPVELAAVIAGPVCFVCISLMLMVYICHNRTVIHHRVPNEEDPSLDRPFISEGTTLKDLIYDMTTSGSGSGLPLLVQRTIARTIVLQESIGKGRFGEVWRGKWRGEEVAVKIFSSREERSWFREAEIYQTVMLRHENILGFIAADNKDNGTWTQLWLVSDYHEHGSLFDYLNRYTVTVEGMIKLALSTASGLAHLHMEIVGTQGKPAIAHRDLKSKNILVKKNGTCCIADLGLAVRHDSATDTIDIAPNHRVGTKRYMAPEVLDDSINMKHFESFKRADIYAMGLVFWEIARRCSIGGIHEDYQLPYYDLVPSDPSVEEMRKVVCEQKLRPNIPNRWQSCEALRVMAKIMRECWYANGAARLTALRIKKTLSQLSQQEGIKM

[3] = target: T2, TGF-beta receptor type-1 (Homo sapiens); details: at 10 µM
[4] = target: T3, Inhibitor of nuclear factor kappa-B kinase subunit alpha (Homo sapiens) (UniProt O15111); details: at 1 µM
T3 sequence (whole entry): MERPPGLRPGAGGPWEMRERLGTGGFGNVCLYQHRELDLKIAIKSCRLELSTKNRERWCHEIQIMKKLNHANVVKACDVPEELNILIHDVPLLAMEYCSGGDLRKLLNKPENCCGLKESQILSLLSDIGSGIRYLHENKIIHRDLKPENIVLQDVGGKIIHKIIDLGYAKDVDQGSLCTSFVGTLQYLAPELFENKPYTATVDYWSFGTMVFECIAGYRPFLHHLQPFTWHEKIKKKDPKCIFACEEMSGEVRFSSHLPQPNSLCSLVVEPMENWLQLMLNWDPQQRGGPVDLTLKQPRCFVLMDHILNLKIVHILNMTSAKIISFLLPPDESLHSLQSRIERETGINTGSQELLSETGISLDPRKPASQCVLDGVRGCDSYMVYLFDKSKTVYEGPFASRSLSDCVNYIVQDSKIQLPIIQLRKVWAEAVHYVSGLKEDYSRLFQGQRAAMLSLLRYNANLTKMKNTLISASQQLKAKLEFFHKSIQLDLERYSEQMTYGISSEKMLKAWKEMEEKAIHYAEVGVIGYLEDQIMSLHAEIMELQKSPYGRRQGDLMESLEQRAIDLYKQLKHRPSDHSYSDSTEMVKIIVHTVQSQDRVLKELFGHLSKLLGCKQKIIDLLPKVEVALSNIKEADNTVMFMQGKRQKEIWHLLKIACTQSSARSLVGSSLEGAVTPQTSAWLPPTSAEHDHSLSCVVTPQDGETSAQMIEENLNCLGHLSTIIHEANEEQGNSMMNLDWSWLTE

[5] = target: T3, Inhibitor of nuclear factor kappa-B kinase subunit alpha (Homo sapiens); details: at 10 µM
[6] = target: T4, Inhibitor of nuclear factor kappa-B kinase subunit beta (Homo sapiens) (UniProt O14920); details: at 1 µM
T4 sequence (whole entry): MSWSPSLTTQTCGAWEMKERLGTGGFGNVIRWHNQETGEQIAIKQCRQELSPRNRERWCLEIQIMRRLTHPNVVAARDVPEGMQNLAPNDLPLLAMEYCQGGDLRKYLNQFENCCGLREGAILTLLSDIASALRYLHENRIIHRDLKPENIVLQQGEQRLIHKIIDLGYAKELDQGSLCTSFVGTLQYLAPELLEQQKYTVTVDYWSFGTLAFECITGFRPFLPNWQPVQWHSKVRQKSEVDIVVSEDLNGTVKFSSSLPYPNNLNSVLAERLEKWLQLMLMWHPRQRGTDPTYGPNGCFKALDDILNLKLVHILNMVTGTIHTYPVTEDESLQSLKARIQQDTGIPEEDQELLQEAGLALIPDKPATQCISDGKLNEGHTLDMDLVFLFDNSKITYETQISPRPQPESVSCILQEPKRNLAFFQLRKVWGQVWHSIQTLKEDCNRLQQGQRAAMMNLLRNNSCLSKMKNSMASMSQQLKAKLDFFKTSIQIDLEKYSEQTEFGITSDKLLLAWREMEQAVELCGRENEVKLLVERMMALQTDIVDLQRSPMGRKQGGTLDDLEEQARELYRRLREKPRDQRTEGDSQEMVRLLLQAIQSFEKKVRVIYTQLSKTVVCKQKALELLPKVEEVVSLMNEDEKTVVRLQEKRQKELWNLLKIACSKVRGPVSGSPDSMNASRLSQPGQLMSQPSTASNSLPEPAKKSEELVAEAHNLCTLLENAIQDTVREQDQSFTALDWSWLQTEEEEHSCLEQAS

[7] = target: T4, Inhibitor of nuclear factor kappa-B kinase subunit beta (Homo sapiens); details: at 10 µM
[8] = target: Insulin receptor (Homo sapiens) (UniProt P06213); details: at 1 µM
Chain of Insulin receptor (Homo sapiens) (P06213 28-758 limits assumed): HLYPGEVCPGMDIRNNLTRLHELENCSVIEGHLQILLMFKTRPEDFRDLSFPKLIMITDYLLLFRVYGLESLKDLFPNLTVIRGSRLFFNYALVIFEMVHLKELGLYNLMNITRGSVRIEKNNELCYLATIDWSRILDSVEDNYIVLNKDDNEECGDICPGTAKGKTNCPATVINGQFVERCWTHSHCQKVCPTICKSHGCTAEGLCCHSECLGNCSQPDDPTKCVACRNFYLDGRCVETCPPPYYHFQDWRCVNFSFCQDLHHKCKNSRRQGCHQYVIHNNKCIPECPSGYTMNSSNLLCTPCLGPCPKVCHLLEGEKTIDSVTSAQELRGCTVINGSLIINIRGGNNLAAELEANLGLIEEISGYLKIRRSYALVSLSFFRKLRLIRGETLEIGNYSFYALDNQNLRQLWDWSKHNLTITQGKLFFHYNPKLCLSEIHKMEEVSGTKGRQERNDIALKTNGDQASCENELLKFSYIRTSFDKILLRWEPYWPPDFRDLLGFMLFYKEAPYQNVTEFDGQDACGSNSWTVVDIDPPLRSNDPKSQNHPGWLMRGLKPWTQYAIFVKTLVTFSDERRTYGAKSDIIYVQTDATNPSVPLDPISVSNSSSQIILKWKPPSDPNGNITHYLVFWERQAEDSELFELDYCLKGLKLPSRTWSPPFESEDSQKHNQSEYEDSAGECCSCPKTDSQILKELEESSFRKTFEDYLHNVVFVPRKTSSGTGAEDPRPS
Chain of Insulin receptor (Homo sapiens) (P06213 763-1382 limits assumed): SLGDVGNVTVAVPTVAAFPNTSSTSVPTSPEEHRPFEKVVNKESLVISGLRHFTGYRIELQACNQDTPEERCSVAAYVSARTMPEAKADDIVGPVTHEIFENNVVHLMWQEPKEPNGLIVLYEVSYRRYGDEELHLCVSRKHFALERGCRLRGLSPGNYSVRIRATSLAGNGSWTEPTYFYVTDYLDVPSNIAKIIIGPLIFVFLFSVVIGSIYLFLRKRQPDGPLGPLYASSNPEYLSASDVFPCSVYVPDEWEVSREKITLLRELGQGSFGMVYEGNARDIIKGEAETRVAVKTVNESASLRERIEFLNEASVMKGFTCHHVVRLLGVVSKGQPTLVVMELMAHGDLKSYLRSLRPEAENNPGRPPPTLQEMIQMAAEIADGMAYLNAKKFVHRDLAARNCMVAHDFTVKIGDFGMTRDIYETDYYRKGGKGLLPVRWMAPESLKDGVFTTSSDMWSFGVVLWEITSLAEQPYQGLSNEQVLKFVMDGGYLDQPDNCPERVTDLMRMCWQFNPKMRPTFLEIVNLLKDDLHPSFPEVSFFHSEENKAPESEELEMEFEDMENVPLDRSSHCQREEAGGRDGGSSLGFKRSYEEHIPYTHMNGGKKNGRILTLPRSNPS

[9] = target: Insulin receptor (Homo sapiens) (UniProt P06213); details: at 10 µM
[10] = target: Insulin receptor (Homo sapiens) (UniProt P06213); details: at 1 µM; remark: listed apart in the source
[11] = target: Insulin receptor (Homo sapiens) (UniProt P06213); details: at 10 µM; remark: listed apart in the source
[12] = target: Interleukin-1 receptor-associated kinase 1 (Homo sapiens) (UniProt P51617); details: at 1 µM
Chain of Interleukin-1 receptor-associated kinase 1 (Homo sapiens) (P51617 whole entry, looked up): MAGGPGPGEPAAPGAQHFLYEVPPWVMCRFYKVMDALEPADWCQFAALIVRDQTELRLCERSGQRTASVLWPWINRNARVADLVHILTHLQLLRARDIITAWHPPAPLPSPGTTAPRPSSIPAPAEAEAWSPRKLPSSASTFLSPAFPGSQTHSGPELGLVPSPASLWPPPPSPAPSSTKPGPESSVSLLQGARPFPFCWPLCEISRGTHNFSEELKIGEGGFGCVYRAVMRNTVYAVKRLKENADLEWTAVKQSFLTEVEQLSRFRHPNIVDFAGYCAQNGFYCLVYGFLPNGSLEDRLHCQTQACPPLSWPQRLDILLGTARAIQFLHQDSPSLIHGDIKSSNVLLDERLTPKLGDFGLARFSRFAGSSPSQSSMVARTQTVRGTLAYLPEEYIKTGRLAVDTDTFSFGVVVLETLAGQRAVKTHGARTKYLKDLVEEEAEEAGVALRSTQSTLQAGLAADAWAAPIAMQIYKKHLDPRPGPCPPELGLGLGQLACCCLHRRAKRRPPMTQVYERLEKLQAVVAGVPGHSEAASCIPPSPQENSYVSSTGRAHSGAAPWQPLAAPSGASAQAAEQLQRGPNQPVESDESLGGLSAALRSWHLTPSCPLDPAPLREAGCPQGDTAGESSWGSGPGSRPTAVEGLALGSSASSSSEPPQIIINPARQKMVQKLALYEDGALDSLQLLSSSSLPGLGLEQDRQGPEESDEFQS

[13] = target: Interleukin-1 receptor-associated kinase 1 (Homo sapiens) (UniProt P51617); details: at 10 µM
[14] = target: T5, Interleukin-1 receptor-associated kinase 4 (Homo sapiens) (UniProt Q9NWZ3); details: at 10 µM
T5 sequence (whole entry): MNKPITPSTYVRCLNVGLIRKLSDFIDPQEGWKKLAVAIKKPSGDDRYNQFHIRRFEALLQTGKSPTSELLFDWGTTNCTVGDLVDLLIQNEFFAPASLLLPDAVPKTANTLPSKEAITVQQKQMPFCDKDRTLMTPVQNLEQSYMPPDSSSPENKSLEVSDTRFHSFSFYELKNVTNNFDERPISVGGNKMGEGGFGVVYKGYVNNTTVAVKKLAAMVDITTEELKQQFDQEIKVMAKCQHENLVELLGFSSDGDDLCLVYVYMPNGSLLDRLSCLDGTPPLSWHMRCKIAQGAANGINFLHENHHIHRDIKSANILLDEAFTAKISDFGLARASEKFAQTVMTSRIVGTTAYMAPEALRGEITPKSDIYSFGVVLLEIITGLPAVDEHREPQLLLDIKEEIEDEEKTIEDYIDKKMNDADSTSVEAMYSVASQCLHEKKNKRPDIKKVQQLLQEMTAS

[15] = target: Insulin-like growth factor 1 receptor (Homo sapiens) (UniProt P08069); details: at 1 µM
Chain of Insulin-like growth factor 1 receptor (Homo sapiens) (P08069 31-736 limits assumed): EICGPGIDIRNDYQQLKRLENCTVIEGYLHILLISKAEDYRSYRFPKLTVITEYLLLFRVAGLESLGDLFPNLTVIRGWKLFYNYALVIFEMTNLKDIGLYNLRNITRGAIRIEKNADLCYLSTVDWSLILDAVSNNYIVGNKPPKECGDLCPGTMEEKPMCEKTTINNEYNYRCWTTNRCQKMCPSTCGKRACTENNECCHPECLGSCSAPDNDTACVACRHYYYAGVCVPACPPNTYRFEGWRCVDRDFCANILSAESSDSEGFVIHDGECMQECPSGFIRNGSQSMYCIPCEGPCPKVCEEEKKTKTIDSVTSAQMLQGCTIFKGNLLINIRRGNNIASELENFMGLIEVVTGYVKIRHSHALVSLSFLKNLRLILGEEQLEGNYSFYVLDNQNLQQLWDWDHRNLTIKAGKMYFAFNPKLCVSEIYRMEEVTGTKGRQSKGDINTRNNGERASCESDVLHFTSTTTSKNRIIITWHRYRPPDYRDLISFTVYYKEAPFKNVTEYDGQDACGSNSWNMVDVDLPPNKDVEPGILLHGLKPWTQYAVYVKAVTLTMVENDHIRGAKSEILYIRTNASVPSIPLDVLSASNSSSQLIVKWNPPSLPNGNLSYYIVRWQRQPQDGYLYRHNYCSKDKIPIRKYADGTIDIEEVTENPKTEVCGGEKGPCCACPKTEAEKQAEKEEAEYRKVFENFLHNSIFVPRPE
Chain of Insulin-like growth factor 1 receptor (Homo sapiens) (P08069 741-1367 limits assumed): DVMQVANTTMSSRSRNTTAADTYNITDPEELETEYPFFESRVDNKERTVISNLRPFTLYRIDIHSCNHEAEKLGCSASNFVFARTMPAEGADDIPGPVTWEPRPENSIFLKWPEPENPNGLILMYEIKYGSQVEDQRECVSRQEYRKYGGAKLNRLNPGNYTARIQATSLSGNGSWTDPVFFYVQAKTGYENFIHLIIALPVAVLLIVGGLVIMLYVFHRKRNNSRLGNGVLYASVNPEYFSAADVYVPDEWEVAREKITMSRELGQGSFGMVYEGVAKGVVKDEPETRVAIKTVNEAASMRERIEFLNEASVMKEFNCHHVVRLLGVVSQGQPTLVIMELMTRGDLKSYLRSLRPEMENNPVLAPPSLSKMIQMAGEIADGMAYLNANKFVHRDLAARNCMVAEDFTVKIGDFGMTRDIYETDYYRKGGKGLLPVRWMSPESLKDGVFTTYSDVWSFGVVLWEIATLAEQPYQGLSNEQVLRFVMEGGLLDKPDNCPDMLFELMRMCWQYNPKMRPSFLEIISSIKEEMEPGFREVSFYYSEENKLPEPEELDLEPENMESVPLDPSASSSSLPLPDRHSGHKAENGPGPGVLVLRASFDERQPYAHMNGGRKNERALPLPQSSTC

[16] = target: Insulin-like growth factor 1 receptor (Homo sapiens) (UniProt P08069); details: at 10 µM
[17] = target: T5, Interleukin-1 receptor-associated kinase 4 (Homo sapiens); details: at 1 µM
[18] = target: Insulin receptor-related protein (Homo sapiens) (UniProt P14616); details: at 1 µM
Chain of Insulin receptor-related protein (Homo sapiens) (P14616 27-742 limits assumed): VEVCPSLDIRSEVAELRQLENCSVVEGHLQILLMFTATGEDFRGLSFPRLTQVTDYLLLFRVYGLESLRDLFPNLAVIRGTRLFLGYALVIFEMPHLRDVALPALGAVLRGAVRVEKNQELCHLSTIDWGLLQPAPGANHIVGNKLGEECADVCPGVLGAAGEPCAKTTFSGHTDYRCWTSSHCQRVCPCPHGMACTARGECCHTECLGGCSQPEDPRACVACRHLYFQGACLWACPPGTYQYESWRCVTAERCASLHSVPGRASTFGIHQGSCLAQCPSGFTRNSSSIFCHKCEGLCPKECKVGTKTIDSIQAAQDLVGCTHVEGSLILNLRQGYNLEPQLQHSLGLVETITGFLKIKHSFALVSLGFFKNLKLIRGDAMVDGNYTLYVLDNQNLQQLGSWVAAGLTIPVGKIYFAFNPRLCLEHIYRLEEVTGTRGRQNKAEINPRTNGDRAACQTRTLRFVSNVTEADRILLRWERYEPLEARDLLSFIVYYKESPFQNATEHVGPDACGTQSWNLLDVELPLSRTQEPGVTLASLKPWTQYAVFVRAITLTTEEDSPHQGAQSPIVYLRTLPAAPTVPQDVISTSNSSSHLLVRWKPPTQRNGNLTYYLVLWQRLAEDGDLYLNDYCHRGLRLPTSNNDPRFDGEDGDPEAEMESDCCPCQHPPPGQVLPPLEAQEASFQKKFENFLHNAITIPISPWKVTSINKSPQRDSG
Chain of Insulin receptor-related protein (Homo sapiens) (P14616 747-1297 limits assumed): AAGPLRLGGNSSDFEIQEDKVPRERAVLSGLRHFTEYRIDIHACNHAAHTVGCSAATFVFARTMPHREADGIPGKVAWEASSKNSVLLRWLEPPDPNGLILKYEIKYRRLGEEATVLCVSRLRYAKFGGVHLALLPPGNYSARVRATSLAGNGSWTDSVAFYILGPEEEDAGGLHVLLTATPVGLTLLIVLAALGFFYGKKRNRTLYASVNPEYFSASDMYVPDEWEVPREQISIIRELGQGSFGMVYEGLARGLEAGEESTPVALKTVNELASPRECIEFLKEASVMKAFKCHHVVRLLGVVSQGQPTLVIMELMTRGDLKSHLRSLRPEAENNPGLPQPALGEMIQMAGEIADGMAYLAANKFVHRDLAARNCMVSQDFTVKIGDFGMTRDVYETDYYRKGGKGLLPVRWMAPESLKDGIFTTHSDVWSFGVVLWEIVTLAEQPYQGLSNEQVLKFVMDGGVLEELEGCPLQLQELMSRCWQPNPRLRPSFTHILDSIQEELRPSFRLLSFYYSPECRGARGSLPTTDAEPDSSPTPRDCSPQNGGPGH

[19] = target: Insulin receptor-related protein (Homo sapiens) (UniProt P14616); details: at 10 µM
[20] = target: T6, Tyrosine-protein kinase ITK/TSK (Homo sapiens) (UniProt Q08881); details: at 1 µM
T6 sequence (whole entry): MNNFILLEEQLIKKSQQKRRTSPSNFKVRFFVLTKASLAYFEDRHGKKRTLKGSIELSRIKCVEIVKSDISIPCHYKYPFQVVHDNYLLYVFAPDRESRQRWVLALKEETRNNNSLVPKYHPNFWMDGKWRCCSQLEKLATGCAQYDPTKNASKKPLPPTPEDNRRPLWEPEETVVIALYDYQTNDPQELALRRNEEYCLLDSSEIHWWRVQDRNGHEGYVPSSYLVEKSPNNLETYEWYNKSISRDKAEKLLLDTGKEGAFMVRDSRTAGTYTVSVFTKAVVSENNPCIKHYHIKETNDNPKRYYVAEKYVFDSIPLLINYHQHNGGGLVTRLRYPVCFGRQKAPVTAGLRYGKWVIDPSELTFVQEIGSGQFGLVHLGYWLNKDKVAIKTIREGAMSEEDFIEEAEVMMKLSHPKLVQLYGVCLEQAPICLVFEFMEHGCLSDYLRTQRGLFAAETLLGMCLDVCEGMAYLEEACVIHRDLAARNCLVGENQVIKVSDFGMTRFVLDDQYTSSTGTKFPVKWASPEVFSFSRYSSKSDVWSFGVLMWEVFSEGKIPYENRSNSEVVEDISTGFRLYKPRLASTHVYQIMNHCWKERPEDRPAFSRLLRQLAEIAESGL

Row | Structure (SMILES) | residual activity [1] [%] | residual activity [2] [%] | residual activity [3] [%] | residual activity [4] [%] | residual activity [5] [%] | residual activity [6] [%] | residual activity [7] [%] | residual activity [8] [%] | residual activity [9] [%] | residual activity [10] [%] | residual activity [11] [%] | residual activity [12] [%] | residual activity [13] [%] | residual activity [14] [%] | residual activity [15] [%] | residual activity [16] [%] | residual activity [17] [%] | residual activity [18] [%] | residual activity [19] [%] | residual activity [20] [%]
1 | O=C(O)/C=C/c1cc(Br)c(Br)c(Br)c1Br | 58 | 101 | 97 | 98 | 35 | 105 | 65 | 144 | 141 | 100 | 90 | 101 | 68 | 94 | – | – | – | – | – | –
2 | COc1cc2nccc(Oc3ccc(NC(=S)NC(=O)c4ccccc4C)cc3)c2cc1OC | 48 | 78 | 77 | – | – | – | – | 92 | 138 | 97 | 92 | 79 | 67 | – | 87 | 73 | 96 | 121 | 74 | 79
3 | Nc1ncnc2[nH]nc(Nc3ccc(F)cc3)c12 | 58 | 107 | 74 | 105 | – | 115 | 108 | 141 | 103 | 97 | 90 | 93 | 101 | 58 | 109 | 112 | – | 124 | 106 | 103
4 | Nc1ncnc2c1c(-c1ccc(Oc3ccccc3)cc1)cn2C1CCCC1 | 54 | 76 | 72 | 104 | 103 | – | 91 | 96 | 109 | 90 | 50 | 83 | 74 | – | 100 | 58 | 94 | 114 | 15 | 58
5 | O=C(NC(NC(=S)Nc1ccc(F)c([N+](=O)[O-])c1)C(Cl)(Cl)Cl)C(c1ccccc1)c1ccccc1 (stereo unspecified) | 74 | 98 | 87 | 90 | 100 | – | – | – | 96 | 98 | 93 | – | – | – | 85 | 85 | – | 126 | – | –
6 | Nc1nc(Nc2ccc(S(N)(=O)=O)cc2)nn1C(=O)c1c(F)cccc1F | 19 | 105 | 62 | – | – | – | 69 | – | – | – | – | – | 43 | 37 | – | 63 | 96 | 112 | 57 | –
7 | N#C/C(=C1/Nc2ccccc2S1)c1ccnc(NCCc2cccnc2)n1 | 40 | 96 | 69 | 113 | 71 | – | 83 | 127 | 137 | 98 | 83 | 80 | 70 | 31 | – | – | 80 | 132 | 63 | –
8 | CCCCc1c(-c2ccc(OC)cc2)[nH]c2nccnc12 | 59 | 84 | 73 | 87 | 87 | 109 | 101 | – | – | 66 | 75 | 62 | 81 | 65 | 61 | 51 | 79 | 100 | 88 | 82
9 | CC(C)c1nn(-c2c(Cl)cccc2Cl)c2nc(Cc3ccc(OCCO)cc3)[nH]c(=O)c12 | 63 | 94 | 86 | 99 | 90 | 109 | 100 | 85 | – | 102 | 99 | 103 | 84 | 91 | 105 | 107 | 104 | – | – | 98
10 | NC(=O)Nc1sc(-c2ccc(F)cc2)cc1C(N)=O | 6 | 75 | 74 | – | – | – | – | – | – | – | – | 84 | 49 | 9 | 65 | 19 | 46 | 69 | 3 | 22
11 | CCCC(=O)Oc1ccc2[nH]c(C(=O)c3cc4ccccc4[nH]3)cc2c1 | 59 | 79 | 93 | 104 | 100 | – | 93 | 107 | 77 | 90 | 89 | 85 | 69 | – | 93 | 90 | – | 134 | 80 | 105
